TDP1 cell CPT = qHTS for Inhibitors of human tyrosyl-DNA phosphodiesterase 1 (TDP1): qHTS in cells in presence of CPT; chicken DT40 Tdp1-/-;hTDP1 cells + 20 nM CPT, ATP luminescence, 48 h; Potency, µM (top dose mostly 46.2 µM), usual class: inhibitors; 420,000 compounds, 12% hits; also: nearly all actives have a fitted effect of over 55% in size
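Cell growth measured by CellTiter-Glo luminescence after a minimum 48 h, 37 C compound exposure with 20 nM CPT in Tdp1-knockout DT40 cells stably expressing hTDP1, seeded 400/well; qHTS titration format.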
DT40 TDP1 no CPT = qHTS for Inhibitors of human tyrosyl-DNA phosphodiesterase 1 (TDP1): qHTS in cells in absence of CPT | DT40 Tdp1-/- hTDP1 cells, no CPT, ATP luminescence, 48 h | AID 686978, 2013 | Potency, µM (top dose mostly 46.2 µM), most hits filed as inhibitors | 420,000 compounds, 15% hits; also: nearly all actives have a fitted effect of over 55% in size
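Chicken DT40 Tdp1-/- cells stably complemented with human TDP1 were seeded at 400 cells/well with DMSO in place of 20 nM camptothecin. After compound pinning, cells grew at least 48 hr at 37 °C; viability read by CellTiter-Glo luminescence.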
HepG2 tox = qHTS for Inhibitors of TGF-b: Cytotox Counterscreen. 410,000 compounds, 0.76% hits. AID 588856, 2011. Potency, µM (highest dose often 46.1 µM), actives largely listed as cytotoxic. HepG2 CAGA-GFP viability, ATP luminescence, 18 h
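CellTiter-Glo luminescence gave cytotoxicity after 18 hours at 37 degrees C. The cells were HepG2 CAGA-GFP in 1% FBS DMEM, stimulated with 500 pg/mL TGF-beta after compound addition. %Activity was normalised to no-cell wells (complete cell-killing) and DMSO (no toxicity), and curves were fitted and classified.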
HT1080 IDH1KD tx = qHTS for induction of synthetic lethality in tumor cells producing 2HG: qHTS for the HT-1080-IDH1KD cell line | HT-1080 IDH1 knockdown viability, ATP luminescence, 48 h | Potency, µM (highest dose often 46.1 µM), usual class: cytotoxic | 360,000 compounds, 2% hits
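Cytotoxicity counter-line: IDH1KD HT-1080, 48 h, CellTiter-Glo. Curves classed by r2, magnitude and activity.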
TGFb SMAD3 inh = qHTS for Inhibitors of TGF-b. HepG2 CAGA-GFP TGF-b/SMAD3 reporter, GFP fluorescence, 18 h; TGF-beta stimulated, 500 pg/mL final. Potency, µM (top dose mostly 46.1 µM), most hits filed as inhibitors. 410,000 compounds, 1.2% hits. AID 588855, 2011; also: nearly all actives have a fitted effect of over 65% in size
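HEPG2 CAGA-GFP cells (1000/well, DMEM with 1% FBS) were pre-incubated 2 h at 37 degrees C, given compound by pin tool, then stimulated with TGF-beta at 500 pg/mL final for 18 h before per-cell GFP fluorescence imaging.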
HT1080NT lethal = qHTS for induction of synthetic lethality in tumor cells producing 2HG: qHTS for the HT-1080-NT fibrosarcoma cell line; HT-1080-NT fibrosarcoma viability, CellTiter-Glo ATP luminescence, 48 h; Potency, µM (titrated, usually from 46.1 µM), usual class: cytotoxic; 360,000 compounds, 1.6% hits;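 also: NT is the 2HG producing partner of a matched IDH1 knockdown line; nearly all actives have a fitted effect of over 55% in size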
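Viability of the 2HG-overproducing fibrosarcoma line after 48 hours of compound exposure at 37 degrees C was determined by luminescence with CellTiter-Glo, and concentration-effect curves were then fitted and categorized.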
Hits are given with their value; – = inactive; ? = inconclusive; · = not tested or not shown. Most compounds without a hit are left out; they make up all but 17% or so of the library. Calls follow the shape of the dose curve; as a rule, active = well fitted curve in the direction sought with a large enough effect; inconclusive = small, poorly fitted or top-dose-only effect, or another doubt; inactive = no such curve, though single readings can be large; an effect the other way counts as inactive or inconclusive.

SMILES	TDP1 cell CPT	DT40 TDP1 no CPT	HepG2 tox	HT1080 IDH1KD tx	TGFb SMAD3 inh	HT1080NT lethal
Cc1ccccc1N1CCN(C2CCCN(C(=O)c3noc4c3CCCC4)C2)CC1 (configuration not stated)	9.2µM	8.2µM	–	–	?	–
OCCN(CCO)CC(O)COCCC12CC3CC(CC(C3)C1)C2 (configuration not stated)	?	21µM	–	?	–	?
CCC(C(=O)NC(=O)NC(C)=O)c1ccccc1 (configuration not stated)	–	–	·	·	·	·
C[C@@H]1C=CC(=O)O[C@@H]1c1ccc(Cl)cc1	7.3µM	7.3µM	–	?	?	?
COc1ccc(OC)c(NC(=O)CSc2cn(CC(=O)N3CCCCCC3)c3ccccc23)c1	?	21µM	–	·	?	·
O=C(NCCC1=CCCCC1)c1ccc2c(c1)ncn2-c1cccc(Cl)c1	16µM	15µM	–	·	–	·
O=C1CN(C(=O)c2cc3ccccc3oc2=O)C(c2ccc(F)cc2)c2cc(Br)ccc2N1 (configuration not stated)	13µM	?	–	–	–	–
CC(NCc1ccc([N+](=O)[O-])cc1)C1COc2ccccc2O1 (configuration not stated)	–	21µM	–	–	–	–
COc1ccccc1NC(=O)Cn1c(C)cc(=O)c2cccc(OC)c21	2.9µM	4.6µM	–	?	?	?
O=C(Cc1ccc(NC(=O)C2CCCN(C(=O)CCc3ccccc3)C2)cc1)Nc1cccc(C(=O)N2CCCC2)c1 (configuration not stated)	23.1µM	13µM	–	–	–	–
O=C(O)c1ccc(NS(=O)(=O)c2ccc3c(c2)C2C=CCC2C(c2ccccc2F)N3)cc1 (configuration not stated)	–	–	–	–	–	–
O=C(CN(C(=O)c1csnn1)c1ccccc1F)NCc1ccc2c(c1)OCO2	–	–	–	–	–	–
CC(C)(C)c1ccc(S(=O)(=O)Nc2cccnc2)cc1	?	?	–	–	–	–
COC(=O)[C@]12CCCCC=C1N(CCC1=CCCCC1)C(=O)[C@H](CC(=O)N1CCN(C(=O)C3CC3)CC1)C2	?	16µM	·	–	·	–
CC12CCC(=O)C=C1CCC1C2C(=O)CC2(C)C1CCC2(O)C(=O)CO (configuration not stated)	–	–	–	–	–	–
COc1ccc(-n2c(-c3ccc(Cl)cc3)cc3c2CC(C)(C)CC3=O)c(OC)c1	23µM	18µM	–	·	18µM	·
Cc1cnc(CNc2cc(-c3ccccc3C(F)(F)F)ncn2)cn1	–	–	·	·	·	·
CC1CCC(=C(C#N)c2nc(-c3cc4ccccc4oc3=O)cs2)CC1 (configuration not stated)	?	21µM	–	–	–	–
O=C1NC(=S)N/C1=C/c1ccc2c(c1)OCO2	?	5.8µM	–	–	–	–
Cc1cc(C)n2c(SCC(=O)Nc3cccc(S(N)(=O)=O)c3)nnc2n1	–	–	–	–	–	–
CSc1ncccc1C(=O)N1CCCC(N2CCN(c3ccccc3C)CC2)C1 (configuration not stated)	16µM	9.2µM	–	–	–	–
Cc1ccc(CN2CCN(/N=C/c3ccc(C(=O)O)cc3)CC2)cc1	–	–	–	–	–	–
O=C(O)CCC(=O)C(=O)O (tested in a mixture with another compound)	–	–	·	·	·	·
O=C(Nc1cccc2c1CCCC2)c1cc(C2CCCCN2C(=O)OCCF)on1 (configuration not stated)	9.2µM	9.2µM	–	–	–	–
Cc1ccc(C2(CCNC(C)c3cccs3)CCOC(C(C)C)C2)cc1 (configuration not stated)	–	?	–	?	?	16µM
CCC(=O)c1ccc(OCC(=O)NC2CCN(Cc3ccccc3)CC2)cc1	–	–	–	–	–	–
Cc1ccc2nc(C(C)(C)C)c(Cc3cccc(F)c3)n2c1	15µM	18µM	–	23µM	?	16µM

Source: PubChem BioAssay
